Rows were chosen to be rich in hits. Some 3.5% of all compounds tested hit in one or more screens of this group.
MITF primary = blocks human microphthalmia-associated transcription factor; O75030; AlphaScreen MITF homodimerization, bead proximity signal; inhibition, % at 2.6 µM; 650,000 compounds, 0.91% hits; AID 1259374; in the data active = inhibition above about 50%
TEAD-YAP block = TEAD-YAP interaction inhibition | 640,000 compounds, 1.4% hits | inhibition, % at 9.12 µM | HEK-TIYL cells, TEAD-Gal4/YAP UAS-luciferase luminescence | AID 1259422; in the data active = inhibition above about 32%
GPR151 activ = activates the human receptor GPR151; Q8TDV0; PathHunter beta-arrestin GPR151 cells, luminescence; activation, % at 11.2 µM; 650,000 compounds, 1% hits; in the data active = activation above about 4.9%
Target sequence (Q8TDV0 whole entry, looked up): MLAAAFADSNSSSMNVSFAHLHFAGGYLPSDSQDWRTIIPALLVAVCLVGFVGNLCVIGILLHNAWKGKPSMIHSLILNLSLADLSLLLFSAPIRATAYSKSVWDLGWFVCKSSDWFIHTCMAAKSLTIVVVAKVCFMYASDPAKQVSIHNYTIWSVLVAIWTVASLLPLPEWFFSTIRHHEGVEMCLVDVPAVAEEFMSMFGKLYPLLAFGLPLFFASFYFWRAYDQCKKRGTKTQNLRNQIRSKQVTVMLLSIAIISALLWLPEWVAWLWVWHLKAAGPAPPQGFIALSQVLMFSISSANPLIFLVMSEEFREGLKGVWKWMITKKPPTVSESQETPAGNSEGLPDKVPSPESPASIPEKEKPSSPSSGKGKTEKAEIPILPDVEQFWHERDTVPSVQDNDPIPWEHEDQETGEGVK
FBW7 activator = human FBW7 E3 ligase activation, primary screen. normalized activity (activation), % at 26.1 µM. AID 1259310. 650,000 compounds, 0.13% hits. Q969H0. AlphaScreen FBW7–phospho-cyclin E peptide binding, activator screen; in the data active = normalized activity above about 1.9%;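 note: purified mutant Fbw7 with reduced substrate affinity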
Each line names hits and unclear results; the compound was inactive in the other large screens.

COc1ccc2c(c1)CC(C(=O)Nc1ccc(-c3cn[nH]c3)cc1OCCC(C)C)CO2 (stereo not given)	none
CC(=O)c1ccc2c(c1)C1C=CCC1C(c1ccccc1[N+](=O)[O-])N2 (stereo not given)	none
CCOC(=O)c1ccc(NC(=O)c2ccnn2C)cc1	none
O=C(Nc1ccc2nc3n(c(=O)c2c1)CCCCC3)c1cc([N+](=O)[O-])ccc1F	none
CCOC(=O)c1csc(NC(=O)Nc2ccc(Cl)cc2)n1	none
CC(=O)Nc1ccccc1NC(=O)COc1ccccc1	none
CCn1c(=O)n(-c2ccccc2)c(=O)c2c3c(sc21)CN(C(C)=O)CC3	none
CCOc1ccc(NC(=O)C2=C(C)NC(=O)NC2c2ccc(C)cc2)cc1 (stereo not given)	TEAD-YAP block 33
O=C(COc1ccc(Cl)cc1)Nc1nccs1	none
Cc1nc2ccccn2c1C(=O)N/N=C/c1ccc(O)c(O)c1O	MITF primary 76
COc1cc(/C=C2/C(=N)N3OC(C)=CC3=NC2=O)ccc1OCCOc1cccc(C)c1	none
CC(C)n1cnc2c(Nc3ccc(N4CCOCC4)cc3)nc(Nc3nc4ccccc4n3C)nc21	TEAD-YAP block 33.0
COc1ccc(/C=C2\SC(=O)NC2=Nc2ccccc2)cc1	none
O=C(Cc1ccc2c(c1)OCO2)Nc1cc(Nc2ccccc2-c2nn[nH]n2)c(Cl)cn1	none
COc1ccccc1NC(=O)C1CC(=O)N(C)C(=Nc2cccc(F)c2)S1 (stereo not given)	none
Cc1ccc(NC(=O)C2C3C=CC4(O3)C2C(=O)N(CCN(C)Cc2ccccc2)C4C(=O)NC2CCCC(C)C2C)cc1C (stereo not given)	none
Cc1ccc(N2CCN(C(=O)Nc3ccc(F)cc3)CC2C)cc1 (stereo not given)	none
O=C(NCc1ccccc1)N(CCc1nc2ccccc2[nH]1)Cc1cccnc1	none
O=C(Nc1cccc(O)c1)c1ccc(Br)cc1	TEAD-YAP block 36
COc1cccc(OCc2nc3cc(-c4cn[nH]c4C)ccc3c(=O)[nH]2)c1	TEAD-YAP block 56.0
COc1cc2nc(CN3c4ccccc4CC3C)[nH]c(=O)c2cc1OC (stereo not given)	TEAD-YAP block 48
O=C(c1ccc2cncc(-c3ccccc3)c2n1)N1CCOCC1	TEAD-YAP block 36
O=C(/C=C/c1ccco1)Nc1cnc2ccccc2c1	none
CCCCC(=O)N(CCn1cccn1)c1nc2c(F)cccc2s1	none
Cc1ccc(NC(=O)C2C3NC(=S)N(CCc4ccccc4)C2(C)Oc2ccccc23)c(C)c1 (stereo not given)	none
O=C1CCCN1CCCNc1nc(Nc2ccc3ncccc3c2)nc2c1ncn2-c1ccccc1	TEAD-YAP block 72
Oc1ccc(/C=C/c2nc3ccccc3s2)cc1	TEAD-YAP block 72.9
CCN(CC)C(=O)C1CCCN(Cc2cccc(C)c2)C1 (stereo not given)	none
O=C(Nc1ccccc1C(=O)N/N=C/c1ccncc1)c1ccccc1	TEAD-YAP block 41
O=C1Nc2ccccc2/C1=c1\sc2nnc(-c3ccccc3)n2c1=O	none
Cc1ccc2nc(NCc3ccc(F)cc3)c3nnnn3c2c1	none
N#Cc1cc(N)c(Nc2ccccc2)cc1C#N	none
CCOC(=O)c1cccc(NC(=O)CCc2nnc3ccc(N4CCCC4)nn23)c1	none
Cc1ccc(C(=O)Nc2ccc(Cc3ccncc3)cc2)cc1	none
COc1cccc(C(=O)Nc2cccc(OC(=O)c3ccc(Br)cc3)c2)c1	TEAD-YAP block 44
COc1ccccc1N1CCN(Cc2cc(Cl)c3cccnc3c2O)CC1	TEAD-YAP block 32
COc1ccc(-c2[nH]nc3nc(-c4ccc(N5CCN(C)CC5)nc4)ccc23)cc1OC	none
OC(CNC1CCCC1)COCc1ccccc1Cl (stereo not given)	none
Fc1cc(-c2nc(Nc3ccc(Cn4ccnc4)cc3)ncc2F)cc(N2CCOCC2)c1	TEAD-YAP block 89
CCOC(=O)c1cc2c3c(c1)C1C=CCC1C(c1ccc(F)cc1)N3CC1CC=CC21 (stereo not given)	none
O=C(Nc1nnc(C2CCCCC2)s1)C1CC1	none
CCC(=O)Nc1ccc2oc(-c3cccc(C)c3)nc2c1	TEAD-YAP block 82
CC(=O)NC(c1ccccc1Cl)c1cc([N+](=O)[O-])c2cccnc2c1O (stereo not given)	MITF primary 90
COc1ccc(-c2nnc(SCC(=O)OCC(=O)Nc3ccccc3C#N)o2)cc1	TEAD-YAP block 67
COc1cccc(/C=N/NC(=O)c2cc(-c3ccco3)[nH]n2)c1O	none
Clc1ccc(OCc2nc(-c3ccccn3)no2)c(Cl)c1	TEAD-YAP block 36
CCOC(=O)c1c(NC(=O)c2cc(-c3cccs3)on2)sc(C)c1C	FBW7 activator 2.8
COc1cccc(C(c2sc3nc(C)nn3c2O)N2CCC(C(N)=O)CC2)c1 (stereo not given)	none
Cc1ccc(C(Nc2ccccn2)c2ccc3cccnc3c2O)s1 (stereo not given)	TEAD-YAP block 81
Cc1nc(-c2ccc(C(=O)Nc3ccc(O)cc3)cc2)cs1	TEAD-YAP block 91
CC1CCCCC1NC(=O)CN1CCC2(CC1)NC(=O)c1ccccc1O2 (stereo not given)	none
Cc1cc(C)cc(-n2c(C)cc(/C=C3/C(=N)N4C=CSC4=NC3=O)c2C)c1	none
OCCC1CN(Cc2ccccc2F)CCN1C1CCCC1 (stereo not given)	none
CC(C)(C)c1ccc(C2CC(=O)C=C(O)C2)cc1 (stereo not given)	TEAD-YAP block 54
O=[N+]([O-])c1ccc(N2N=C(c3ccccc3)CC2c2ccccc2O)cc1 (stereo not given)	FBW7 activator 3.5
COc1cc(-c2cnc3ccc(NCc4cccs4)nn23)ccc1O	TEAD-YAP block 40.5
Cc1ccc(C2c3c(-c4ccc(F)cc4)n[nH]c3C(=O)N2c2ccccc2)cc1 (stereo not given)	none
CCC(C)(C)NC(=O)CN(C(=O)CCC(=O)Nc1ccccn1)c1ccccc1OC	none
CN(C)c1ccc(C(=C2C=CC(=[N+](C)C)C=C2)c2ccc(N(C)C)cc2)cc1	MITF primary 92, TEAD-YAP block 89
COc1ccc(-n2cc(-c3cc4ccccc4oc3=O)[nH]c2=S)cc1	none
CC(=O)NC1=NN(C(C)=O)C(C)(c2ccccc2)S1 (stereo not given)	TEAD-YAP block 61
O=[N+]([O-])c1ccc(N2CCOCC2)cc1NCCc1ccccc1	none
O=C(O)/C=C/c1cccc(-c2cnn3c(N4CCC[C@H]4CO)ccnc23)c1	TEAD-YAP block 49.7
COc1cccc(C2N(c3ccc(C)cc3)N=C(C(C)=O)N2c2cccc(C)c2)c1OCc1ccccc1 (stereo not given)	TEAD-YAP block 68
CC(C)c1ccc2oc(-c3ccc(Cl)c(NC(=O)Cc4ccccc4)c3)nc2c1	TEAD-YAP block 61
COc1ccc(C(=O)[C@@H]2[C@@H](c3cccs3)C(C#N)(C#N)[C@H]3C=Cc4ccccc4N23)cc1	TEAD-YAP block 55.1
O=C(Nc1nc(-c2ccc3ccccc3c2)cs1)c1cc([N+](=O)[O-])ccc1Cl	TEAD-YAP block 37
COc1ccccc1OCCn1cc(C(=S)N2CCCC2)c2ccccc21	none
